Source: the supplement of paper PMC12067093, “Discovery and optimisation of a covalent ligand for TRIM25 and its application to targeted protein ubiquitination” (Chemical Science, 2025)
Targets with the largest changes are over-represented here; the source holds about 21,000 in all.

Compound: Cc1cc(ccc1-c1ccccc1)C(=O)N1CCCN(CC1)C(=O)CCl [compound 10]
Assay: probe-labelled cysteine peptide fold change vs DMSO (competition) (log2 fold change); higher = less target engagement (more negative = stronger competition)
Settings: 10 µM; THP-1; incubation time: 4 h
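Note: competitive profiling in live THP-1 cells: cysteine peptides tagged with an iodoacetamide desthiobiotin (IA-DTB) probe, intensity after compound treatment relative to DMSO-treated cells.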

Sequence of UniProt P48449 (P48449 whole entry, looked up): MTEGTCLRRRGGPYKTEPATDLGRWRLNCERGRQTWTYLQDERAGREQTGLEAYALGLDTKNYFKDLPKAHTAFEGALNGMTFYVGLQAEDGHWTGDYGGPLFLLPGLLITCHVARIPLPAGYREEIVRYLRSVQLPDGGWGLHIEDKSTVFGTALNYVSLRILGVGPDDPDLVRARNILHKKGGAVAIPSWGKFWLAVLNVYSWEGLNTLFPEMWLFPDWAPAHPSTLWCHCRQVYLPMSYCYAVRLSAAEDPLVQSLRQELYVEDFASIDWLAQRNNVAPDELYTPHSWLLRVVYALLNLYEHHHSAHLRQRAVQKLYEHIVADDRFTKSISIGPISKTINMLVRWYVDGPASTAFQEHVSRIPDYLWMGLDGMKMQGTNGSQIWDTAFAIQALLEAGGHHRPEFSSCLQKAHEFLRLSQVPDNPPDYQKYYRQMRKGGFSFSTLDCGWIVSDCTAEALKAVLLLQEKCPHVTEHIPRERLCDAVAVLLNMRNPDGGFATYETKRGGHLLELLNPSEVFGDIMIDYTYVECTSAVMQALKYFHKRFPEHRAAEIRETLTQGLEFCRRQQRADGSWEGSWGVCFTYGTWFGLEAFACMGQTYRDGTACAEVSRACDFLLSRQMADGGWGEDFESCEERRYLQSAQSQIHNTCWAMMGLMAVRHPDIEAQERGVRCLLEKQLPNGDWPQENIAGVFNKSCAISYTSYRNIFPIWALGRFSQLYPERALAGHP
Sequence of UniProt Q9NYP9 (Q9NYP9 whole entry, looked up): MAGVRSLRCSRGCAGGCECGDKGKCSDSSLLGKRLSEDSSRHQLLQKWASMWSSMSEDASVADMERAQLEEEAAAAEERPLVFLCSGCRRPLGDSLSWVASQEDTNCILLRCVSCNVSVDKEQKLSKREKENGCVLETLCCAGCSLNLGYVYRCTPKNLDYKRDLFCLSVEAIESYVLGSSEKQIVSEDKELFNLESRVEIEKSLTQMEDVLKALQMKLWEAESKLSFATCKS
Sequence of UniProt Q9BV20 (Q9BV20 whole entry, looked up): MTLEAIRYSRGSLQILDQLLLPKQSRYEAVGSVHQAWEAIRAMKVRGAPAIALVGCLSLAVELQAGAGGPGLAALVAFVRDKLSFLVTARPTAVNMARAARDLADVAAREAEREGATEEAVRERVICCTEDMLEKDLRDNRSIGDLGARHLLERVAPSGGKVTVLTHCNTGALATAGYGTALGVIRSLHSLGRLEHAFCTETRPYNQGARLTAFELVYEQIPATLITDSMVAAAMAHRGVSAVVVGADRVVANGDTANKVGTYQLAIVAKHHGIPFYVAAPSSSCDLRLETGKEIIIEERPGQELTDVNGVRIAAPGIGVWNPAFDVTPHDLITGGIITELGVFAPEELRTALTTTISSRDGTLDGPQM
Sequence of UniProt Q96S97 (Q96S97 whole entry, looked up): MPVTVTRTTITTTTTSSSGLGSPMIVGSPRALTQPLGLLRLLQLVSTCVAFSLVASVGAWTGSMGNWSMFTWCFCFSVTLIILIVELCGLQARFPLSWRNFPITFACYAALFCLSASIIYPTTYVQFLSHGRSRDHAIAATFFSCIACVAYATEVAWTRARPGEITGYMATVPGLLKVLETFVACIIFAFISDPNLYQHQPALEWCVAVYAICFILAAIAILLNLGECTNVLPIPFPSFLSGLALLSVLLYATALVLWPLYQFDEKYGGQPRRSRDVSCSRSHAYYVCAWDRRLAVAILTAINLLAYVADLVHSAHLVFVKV
Sequence of UniProt P17931 (P17931 whole entry): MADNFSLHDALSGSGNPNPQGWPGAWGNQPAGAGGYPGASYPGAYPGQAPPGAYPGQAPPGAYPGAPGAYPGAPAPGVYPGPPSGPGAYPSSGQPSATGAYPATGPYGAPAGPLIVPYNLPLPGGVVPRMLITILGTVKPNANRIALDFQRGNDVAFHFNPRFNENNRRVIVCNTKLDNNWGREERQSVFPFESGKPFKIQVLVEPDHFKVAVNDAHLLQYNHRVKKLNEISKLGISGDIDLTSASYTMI
Sequence of UniProt Q96T76 (Q96T76 whole entry, looked up): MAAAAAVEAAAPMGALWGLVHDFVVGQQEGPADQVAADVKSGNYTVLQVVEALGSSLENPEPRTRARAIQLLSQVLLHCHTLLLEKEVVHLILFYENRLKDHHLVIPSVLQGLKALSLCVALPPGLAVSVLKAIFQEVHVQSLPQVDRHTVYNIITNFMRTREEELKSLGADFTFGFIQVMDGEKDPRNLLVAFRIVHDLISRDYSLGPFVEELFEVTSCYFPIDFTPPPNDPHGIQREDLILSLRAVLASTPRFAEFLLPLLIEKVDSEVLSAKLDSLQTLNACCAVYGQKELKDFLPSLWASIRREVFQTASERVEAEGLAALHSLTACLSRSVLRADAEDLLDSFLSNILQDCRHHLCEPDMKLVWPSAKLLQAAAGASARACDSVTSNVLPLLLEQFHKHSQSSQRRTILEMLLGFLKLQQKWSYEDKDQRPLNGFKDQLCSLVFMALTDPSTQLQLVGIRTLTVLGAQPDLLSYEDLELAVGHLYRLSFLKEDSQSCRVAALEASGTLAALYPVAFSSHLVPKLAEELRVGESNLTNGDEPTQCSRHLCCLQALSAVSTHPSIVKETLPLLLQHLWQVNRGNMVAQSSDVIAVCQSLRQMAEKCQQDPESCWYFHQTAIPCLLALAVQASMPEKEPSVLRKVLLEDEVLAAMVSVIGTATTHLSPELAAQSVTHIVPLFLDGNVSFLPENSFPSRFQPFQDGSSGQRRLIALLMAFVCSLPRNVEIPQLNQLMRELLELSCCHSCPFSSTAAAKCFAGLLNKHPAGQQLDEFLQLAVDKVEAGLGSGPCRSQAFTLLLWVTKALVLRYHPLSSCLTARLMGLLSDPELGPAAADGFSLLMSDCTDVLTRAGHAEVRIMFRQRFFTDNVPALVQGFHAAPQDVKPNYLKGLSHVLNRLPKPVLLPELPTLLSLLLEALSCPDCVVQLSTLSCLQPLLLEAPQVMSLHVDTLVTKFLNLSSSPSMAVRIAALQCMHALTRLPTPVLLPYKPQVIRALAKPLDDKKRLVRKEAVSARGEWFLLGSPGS
Sequence of UniProt Q8WV92 (Q8WV92 whole entry, looked up): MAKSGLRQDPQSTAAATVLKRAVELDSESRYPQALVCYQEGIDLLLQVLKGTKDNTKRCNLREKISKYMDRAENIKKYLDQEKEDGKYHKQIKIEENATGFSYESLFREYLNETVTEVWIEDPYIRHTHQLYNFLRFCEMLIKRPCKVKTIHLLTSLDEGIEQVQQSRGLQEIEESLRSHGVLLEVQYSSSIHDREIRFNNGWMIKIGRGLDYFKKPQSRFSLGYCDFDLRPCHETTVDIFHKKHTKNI
Sequence of UniProt O15553 (O15553 whole entry, looked up): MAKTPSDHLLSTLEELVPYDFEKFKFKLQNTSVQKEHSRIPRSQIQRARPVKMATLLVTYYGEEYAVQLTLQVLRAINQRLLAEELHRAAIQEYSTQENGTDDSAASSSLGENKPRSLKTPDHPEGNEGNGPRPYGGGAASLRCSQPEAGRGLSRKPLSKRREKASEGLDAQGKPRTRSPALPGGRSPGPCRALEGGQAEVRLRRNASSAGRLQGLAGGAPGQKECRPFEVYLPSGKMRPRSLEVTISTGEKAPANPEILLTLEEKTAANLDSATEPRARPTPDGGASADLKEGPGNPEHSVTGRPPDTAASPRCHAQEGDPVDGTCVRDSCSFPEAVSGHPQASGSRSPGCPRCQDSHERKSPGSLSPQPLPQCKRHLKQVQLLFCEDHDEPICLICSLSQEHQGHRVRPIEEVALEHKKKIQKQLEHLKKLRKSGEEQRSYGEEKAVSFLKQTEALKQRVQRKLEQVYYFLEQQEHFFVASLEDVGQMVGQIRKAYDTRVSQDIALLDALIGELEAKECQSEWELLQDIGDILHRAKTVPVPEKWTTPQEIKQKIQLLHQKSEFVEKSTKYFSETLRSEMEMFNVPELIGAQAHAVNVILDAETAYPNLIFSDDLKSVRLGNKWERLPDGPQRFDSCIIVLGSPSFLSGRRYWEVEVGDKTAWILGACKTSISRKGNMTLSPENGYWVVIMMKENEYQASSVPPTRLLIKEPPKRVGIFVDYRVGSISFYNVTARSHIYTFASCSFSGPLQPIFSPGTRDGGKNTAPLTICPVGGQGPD
Sequence of UniProt Q96MC6 (Q96MC6 whole entry): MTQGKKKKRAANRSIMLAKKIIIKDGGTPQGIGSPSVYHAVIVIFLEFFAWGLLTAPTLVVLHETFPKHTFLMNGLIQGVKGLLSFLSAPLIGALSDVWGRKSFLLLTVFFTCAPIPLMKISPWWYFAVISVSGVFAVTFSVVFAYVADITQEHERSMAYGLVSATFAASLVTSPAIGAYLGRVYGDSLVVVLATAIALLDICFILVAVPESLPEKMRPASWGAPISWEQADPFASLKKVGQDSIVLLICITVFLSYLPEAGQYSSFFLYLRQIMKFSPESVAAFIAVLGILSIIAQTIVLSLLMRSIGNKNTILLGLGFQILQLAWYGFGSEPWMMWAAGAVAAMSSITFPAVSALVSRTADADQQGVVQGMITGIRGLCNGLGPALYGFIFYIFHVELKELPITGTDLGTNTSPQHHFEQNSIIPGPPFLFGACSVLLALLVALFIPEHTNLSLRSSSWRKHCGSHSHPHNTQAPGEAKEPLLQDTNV

Target	probe-labelled cysteine peptide fold change
MEFV_O15553_375_KSPGSLSPQPLPQCK (UniProt O15553)	-0.229
MIS18A_Q9NYP9_85_AQLEEEAAAAEERPLVFLCSGCR (UniProt Q9NYP9)	0.00435
MCM5_P33992_355_AIACLLFGGSRK (UniProt P33992)	-0.159
LSS_P48449_471_CPHVTEHIPR (UniProt P48449)	-0.184
MMS19_Q96T76_331_REVFQTASERVEAEGLAALHSLTACLSR (UniProt Q96T76)	-0.452
LGALS3_P17931_173_VIVCNTK (UniProt P17931)	0.0884
MACF1_Q9UPN3_5309_DCDVQGLEHDMEEINAR (UniProt Q9UPN3)	0.0885
MRI1_Q9BV20_168_VTVLTHCNTGALATAGYGTALGVIR (UniProt Q9BV20)	0.147
MITD1_Q8WV92_226_FSLGYCDFDLRPCHETTVDIFHK (UniProt Q8WV92)	0.0984
MFSD14A_Q96MC6_465_HCGSHSHPHNTQAPGEAK (UniProt Q96MC6)	-0.39
MYADM_Q96S97_279_SRDVSCSR (UniProt Q96S97)	1.07
MYH9_P35579_789_ITDVIIGFQACCR (UniProt P35579)	-0.109
LIMS3_P0CW19-2_136_YCEHDFQMLFAPCCHQCGEFIIGR<|>LIMS1_P48059_74_YCEHDFQMLFAPCCHQCGEFIIGR (UniProt P48059+P0CW19)	0.212
MMP14_P50281_574_RLLYCQR (UniProt P50281)	-0.276
MRPL42_Q9Y6G3_45_STYSPLPDDYNCNVELALTSDGR (UniProt Q9Y6G3)	0.0794
